Screens as filed in PubChem BioAssay.
Hits are enriched below; roughly 1.2% of the tested compounds scored in any of these assays.
CCT modulator: High-Throughput Screening for Modulators of Cytosolic Chaperonin Activity; 360,000 compounds, 0.3% hits; activity change, % (no concentration beside the values), hits read low; purified chaperonin ATPase assay, HTRF ADP detection, 30 min; AID 651819, 2012; in the data active = activity change below about -30%
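Enzyme 40 or 20 nM (batch-dependent) in Tris pH 7.4/KCl/MgCl2/DTT; cpd 76 uM single point; ATP 10 uM; 30 min 37 °C; Transcreener ADP HTRF detection, 30 min RT; ratio 665/615.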
Six1-Eya2 inh: qHTS Assay for Inhibitors of the Six1/Eya2 Interaction. AID 651725, 2012. activity change, % (test concentration not listed). 360,000 compounds, 0.56% hits. AlphaScreen GST-Six1/His-Eya2 binding, biochemical; stronger effect = lower value
Target sequence (O00167 whole entry, looked up): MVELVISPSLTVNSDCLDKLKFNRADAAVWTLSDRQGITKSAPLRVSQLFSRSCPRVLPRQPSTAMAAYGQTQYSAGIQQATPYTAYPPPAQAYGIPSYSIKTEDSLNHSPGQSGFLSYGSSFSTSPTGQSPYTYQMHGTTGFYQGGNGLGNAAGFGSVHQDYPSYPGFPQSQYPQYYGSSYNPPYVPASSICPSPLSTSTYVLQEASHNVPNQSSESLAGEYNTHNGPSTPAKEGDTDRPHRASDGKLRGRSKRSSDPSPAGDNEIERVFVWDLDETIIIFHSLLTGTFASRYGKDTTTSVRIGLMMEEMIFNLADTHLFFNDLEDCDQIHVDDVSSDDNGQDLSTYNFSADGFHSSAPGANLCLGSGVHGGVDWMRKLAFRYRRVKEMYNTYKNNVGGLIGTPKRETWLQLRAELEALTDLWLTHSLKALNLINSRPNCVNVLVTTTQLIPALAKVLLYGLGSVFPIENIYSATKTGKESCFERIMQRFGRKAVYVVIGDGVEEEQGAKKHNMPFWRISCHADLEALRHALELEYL
Target sequence (Q15475 whole entry, looked up): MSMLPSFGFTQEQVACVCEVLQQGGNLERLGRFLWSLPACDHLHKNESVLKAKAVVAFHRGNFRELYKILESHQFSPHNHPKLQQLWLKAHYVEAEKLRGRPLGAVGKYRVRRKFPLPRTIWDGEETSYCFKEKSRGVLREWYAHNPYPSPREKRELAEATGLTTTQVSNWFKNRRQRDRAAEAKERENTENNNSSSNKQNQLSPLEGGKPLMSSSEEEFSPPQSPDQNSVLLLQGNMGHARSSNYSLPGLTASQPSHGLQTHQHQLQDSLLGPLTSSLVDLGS
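Six1/Eya2 binding was read as AlphaScreen signal after compounds were pinned into GST-Six1 plus His-tagged Eya2 (5X stock 250/500 nM) in pH 8.0 Tris/NaCl/TCEP buffer, beads added, then incubated 1 h, 37 C, dark.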
pAkt inh: HTS Assay for Inhibitors of Akt Phophorylation: Primary Screen; activity change, % for hits at 50 µM; 360,000 compounds, 0.32% hits; Neuro2A IGF-stimulated pAkt S473 HTRF, 20 min; stronger effect = lower value; in the data active = activity change below about -80%; inconclusive = mostly about -51% to -80%
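Single-point screen (50 µM final compound) in Neuro2A cells stimulated 20 min with 6 nM IGF at 37 deg C. After lysis, Ser473-phosphorylated Akt read by HTRF (ex 330 nm, em 615/665 nm) as the 665/615 ratio.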
CtBP-E1A inh: qHTS Assay for Inhibitors of the CtBP/E1A Interaction; CtBP / adenovirus E1A interaction (AlphaScreen); activity change, % (test concentration not listed); AlphaScreen GST-E1A/His-CtBP binding, 1536-well; stronger effect = lower value; AID 651724, 2012; 340,000 compounds, 0.49% hits
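AlphaScreen with 125 nM GST-E1A and 125 nM His-CtBP (5X stocks) in Tris pH 8.0, 300 mM NaCl, BSA, Tween 20, TCEP. Compounds preincubated 2 h at 37 deg C, then glutathione donor/nickel acceptor beads added for 1 h at 37 deg C in dark.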
The depositor's hits bear a star; i = inactive; ? = inconclusive; nt = not tested or not shown. Cut-off read from the data, not from the text of the source, unless noted: active = activity change below about -65%; inconclusive = mostly about -30% to -63%; inactive = weaker than that. % is set by controls: 0 for no effect and ±100 for the full control effect.

SMILES | CCT modulator | Six1-Eya2 inh | pAkt inh | CtBP-E1A inh
NC(=O)c1cccc(C(N)=O)n1 | -2.4 | -10.6 | i | nt
Cc1ccc(C2/C(=C(/O)c3ccc(Cl)cc3)C(=O)C(=O)N2CC2CCCO2)o1 (stereo not given) | -0.9 | -4.3 | i | -2.6
CCOc1ccc(N(CC(=O)Nc2ccc(OC)cc2OC)S(=O)(=O)c2c(C)[nH]c(=O)[nH]c2=O)cc1 | -0.6 | -85.0* | i | -91.9*
O=C(c1ccco1)N1CCC(c2nc(-c3ccc(F)cc3)no2)CC1 | -34.8* | 1.7 | i | 5.5
O=C(N/N=C/c1ccccn1)c1cccc(S(=O)(=O)Nc2ccccc2Cl)c1 | -4.2 | -85.5* | i | 3.9
C(=N\n1cnnc1)/c1cccc(OCCOc2ccccc2)c1 | -84.0* | -9.4 | i | 1.5
CCOc1cccc(-c2nc(C(N)=O)c3[nH]c(=O)n(-c4cccc(Cl)c4)c3n2)c1O | -37.5* | -2.6 | i | -2.2
CCc1nnc(NC(=O)c2oc3ccc(Br)cc3c2C)s1 | -34.3* | 0.9 | i | -9.6
Cc1nc(C(F)(F)F)ccc1C(=O)N1CCC1(C)C(=O)NCc1ccc(Cl)cc1 (stereo not given) | -1.5 | 8.8 | i | 1.8
Cc1cc(C)c(NS(=O)(=O)c2cccc3cccnc23)c(C)c1 | 0.0 | -6.9 | i | -1.0
Cc1nc2nc(C)c(CCC(=O)Nc3ccc4c(c3)OCO4)c(C)n2n1 | 0.1 | -19.2 | i | -22.2
CN1C(=O)Cc2cc(S(=O)(=O)N3CCN(c4ccc(Cl)cc4)CC3)ccc21 | 0.1 | -1.6 | i | 6.2
Cc1cccc2[nH]c(SCC(=O)N3CCOCC3)nc12 | -0.7 | 4.2 | i | 12.6
Cc1nn(C)c(C)c1S(=O)(=O)N1CCCC(C(=O)N2CCN(c3ccc(Cl)cc3)CC2)C1 (stereo not given) | 0.4 | -10.5 | -107.1%* | -0.2
COc1ccc(OC)c(NC(=O)CN2CCc3ccccc3C2)c1 | 0.4 | -14.6 | i | -10.5
COc1ccc(N2C(=O)c3ccccc3NC2c2ccc(OC)c(COc3ccccn3)c2)cc1 (stereo not given) | -2.2 | 4.0 | i | -3.5
Clc1cnc(N/N=C/c2cccs2)c(Cl)c1 | 2.5 | 13.4 | -103.8%* | 21.4
C/C(=N\NC(=O)c1ccccc1Cl)c1ccccn1 | 1.5 | -91.2* | i | nt
O=C1Nc2ccccc2N(C(=O)c2ccc(-c3ccccc3)cc2)C1c1nc2ccccc2[nH]1 (stereo not given) | 0.7 | -7.2 | i | -19.6
CCOC(=O)/C=C/C(=O)Nc1ccc(-c2nnc3n2CCCCC3)cc1 | -1.3 | -11.8 | i | -65.7*
CCN(CC)S(=O)(=O)c1cccc(C(=O)N/N=C/c2cccc(O)c2O)c1 | -3.7 | -87.1* | i | -93.2*
CC(C)(Sc1cc(C(C)(C)C)c(O)c(C(C)(C)C)c1)Sc1cc(C(C)(C)C)c(O)c(C(C)(C)C)c1 | -2.7 | -1.5 | i | 5.8
O=C(N/N=C/c1ccco1)c1cccc(N2CCCC2=O)c1 | -0.9 | 3.0 | i | -5.9
Cc1cc(C(=O)C(C)OC(=O)c2ccc(NC(=O)CC#N)cc2)c(C)n1-c1ccccc1 (stereo not given) | 1.5 | -14.0 | i | -10.6
Oc1ccc(CN2CCCCC2)c2cccnc12 | -3.2 | -91.2* | i | -90.4*
SMILES | CCT modulator | Six1-Eya2 inh | pAkt inh | CtBP-E1A inh
COc1ccc(CC(=O)Nc2ccc(C(=O)Nc3nccs3)cc2)cc1OC | 2.6 | -81.3* | i | -74.4*
OCc1ccc(O)c2ncccc12 | -1.4 | -88.0* | nt | -91.6*
O=C(N/N=C/C(Cl)=C/c1ccc([N+](=O)[O-])cc1)C(=O)Nc1ccccc1C(=O)O | -0.7 | -25.3 | i | -91.6*
COc1ccccc1C(O)c1ncc(-c2cccc3ccccc23)[nH]1 (stereo not given) | -2.7 | -5.3 | i | -16.2
Nc1nnc(CC(=O)N/N=C\c2cc([N+](=O)[O-])ccc2O)s1 | 1.3 | -92.2* | i | -90.5*
O=C(O)COc1ccccc1/C=N/NC(=O)c1cccc(S(=O)(=O)Nc2cccc(Cl)c2)c1 | 2.0 | ? | i | -71.1*
CCOc1ccc(C(=O)Nc2nnc(SCC(=O)NCC3CCCO3)s2)cc1OCC (stereo not given) | -1.4 | 3.5 | i | 12.0
COc1cc(N=c2oc3c(C)ncc(CO)c3cc2C(N)=O)cc(OC)c1OC | -1.2 | -79.2* | i | -0.3
Cc1cc(=O)oc2c(C)c(OC(C)C(=O)NCC3CCC(C(=O)O)CC3)ccc12 (stereo not given) | -1.2 | 3.5 | i | 3.4
O=C(O)c1nn2c(C(F)(F)F)cc(-c3cccs3)nc2c1Cl | 1.6 | -73.8* | i | -66.9*
